Data reported in PubChem BioAssay (NCI).
The panel holds about 83,000 compounds, 20% with a hit somewhere; the sample as a whole holds those more often.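 Note: values are percent growth. 100 is the growth of untreated cells, values between 100 and 0 indicate rising inhibition; between -100 and 0 indicates cell death.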 A number with no mark means an inactive call. The source made the active and inactive calls. The calls were made as follows: active = growth percent below 10; inactive = the rest.

How the values were obtained:
Assay in all cases: NCI-60 one-dose screen, 48 h (100 = growth as untreated, 0 = no growth, -100 = all killed)
Settings in all cases: 10 µM unless noted
NCI-H23 lung = test system: NCI-H23 lung
NCI-H322M lung = test system: NCI-H322M lung
HOP-62 NSCLC = test system: HOP-62 NSCLC
HOP-92 NSCLC = test system: HOP-92 NSCLC
NCI-H522 lung = test system: NCI-H522 lung
A549/ATCC NSCLC = test system: A549/ATCC NSCLC
786-0 renal = test system: 786-0 renal
COLO 205 colon = test system: COLO 205 colon
NCI-H460 lung = test system: NCI-H460 lung

Row | Compound | growth (NCI-H23 lung) | growth (NCI-H322M lung) | growth (HOP-62 NSCLC) | growth (HOP-92 NSCLC) | growth (NCI-H522 lung) | growth (A549/ATCC NSCLC) | growth (786-0 renal) | growth (COLO 205 colon) | growth (NCI-H460 lung)
1 | CCOC(=O)Oc1c(OC)cc(C(=O)c2ccc(OC)c(OC(=O)CCl)c2OC)cc1OC | 32.5% | 45.2% | 16.9% | 57% | 8.85% (active) | 22.9% | 19.2% | 94.8% | –
2 | NC(=S)N1N=C(c2ccccc2)CC1c1cn(-c2ccccc2)nc1-c1ccc(OCc2ccccc2)cc1 (configuration not stated) | 104% | 94.9% | 101% | 80% | 83.5% | 91.7% | 98.4% | 115% | 106%
3 | CC(=O)OC[C@]12CC[C@@H](C(=O)CBr)[C@@H]1[C@H]1CC[C@@H]3[C@@]4(C)CC[C@H](OC(C)=O)C(C)(C)[C@@H]4CC[C@@]3(C)[C@]1(C)CC2 | 95.4% | 103% | 103% | 96% | -63.9% (active) | 106% | 95.1% | 101% | 105%
4 | O=C(Nc1ccc(Cl)cc1)c1cc(NCc2cc(O)ccc2O)ccc1O | 93.2% | 94.9% | 102% | 80.4% | -59.7% (active) | 80.7% | 95.6% | 105% | 98.7%
5 | CCOC(=O)c1cc(C#N)n2ccc3ccccc3c12 | 94.7% | – | 105% | 93.5% | 92.2% | 98.8% | – | 112% | 100%
6 | COc1cccc(-c2nc3occn3c2-c2ccnc(NCCNS(=O)(=O)c3ccc(C(F)(F)F)cc3)n2)c1 | 98.2% | 98.9% | 119% | 95.9% | 86.6% | 87.9% | 79.5% | 77.7% | 88%
7 | COc1cc(NC(C)CCCNC(=O)CCC(=O)NCCCNCCCCCCCCCCNCCCNC(=O)CCC(=O)NCCCC(C)Nc2cc(OC)cc3cccnc23)c2ncccc2c1 (configuration not stated) | 63.4% [8 µM] | 32.1% [8 µM] | 101% [8 µM] | 59% [8 µM] | 57.1% [8 µM] | 63.7% [8 µM] | 92.5% [8 µM] | 26.7% [8 µM] | 81% [8 µM]
8 | CCOC(=O)c1ccc2c(c1)ncn2-c1ccc(NC(=O)Nc2cccc(C)c2)cc1 | 78.5% | 87.9% | 81.8% | 117% | 61.3% | 103% | 79.2% | 74.3% | 102%
9 | COc1ccc(C(=O)c2nc3ccccc3n2CC(=O)c2ccc(F)cc2)cc1 | 88.4% | 99.8% | 91.4% | 95.5% | 35.6% | 98.2% | 87.3% | 131% | 108%
10 | COc1cc(/C=N/NC(=O)c2cnn3c2NC(c2ccccc2)C3)ccc1Oc1ccccc1 (configuration not stated) | 43.8% | 30.8% | 22.3% | 26.1% | 13.8% | 25.5% | 25.5% | 24.9% | 7.15% (active)
11 | CN1CCN(CCNc2nccc(-c3c(-c4cccc(O)c4)nc4sccn34)n2)S1(=O)=O | 46.1% | 70.2% | 79.3% | 49% | 46.2% | 88% | 93.2% | 17.6% | 57.3%
12 | Oc1ccc(C(c2ccc(O)cc2)c2ccc(Br)cn2)cc1 | -18.2% (active) | -27.3% (active) | 77.5% | -0.572% (active) | 42.6% | 37.3% | 89.7% | 1.1% (active) | 107%
13 | CCCCCN1C=C/C(=C\C(=O)N(C)c2ccc(OC(F)(F)F)cc2)c2ccccc21 | 87.1% | 99.6% | 90.8% | 98.1% | 78.5% | 91.3% | 99.4% | 104% | 101%
14 | C/C=C(\C)C(=O)NC1=CC[C@@]2(C)C(=CCC3C2CC[C@@]2(C)C3CC[C@@H]2C(C)N(C)C)C1=O (some centres not stated) | 39.2% | 36.9% | 46.4% | 40.6% | 77.9% | 60.8% | 44.2% | -8.4% (active) | 17.4%
15 | O=C(CSc1nc2sc3c(c2c(=O)n1-c1ccc(Cl)cc1)CCCC3)Nc1nc(-c2cccc(Br)c2)cs1 | 56.9% | 87.8% | 90.7% | 107% | 69.8% | 70.4% | 91.5% | 85.1% | 94.7%
16 | NC(=NCCCOc1ccc(F)cc1)Nc1ccc(I)cc1 | 65.5% | 88% | 80.4% | 69.8% | 56.9% | 70.4% | 72.9% | -66.8% (active) | 81.8%
17 | N#Cc1c(NCc2ccccc2I)sc2c1CCCCC2 | 87.5% | 89.9% | 91.3% | 88.8% | 86.7% | 85.7% | 90% | 108% | 96.7%
18 | COc1cccc(-c2ccc3c(c2)NC(=O)/C3=C\c2ccc[nH]2)c1 | 31.4% | 45.2% | 62.7% | 93.5% | 10.4% | 57.1% | 48.1% | 30% | 11.5%
19 | O=C(/C=C(/C=C/c1csc2ccccc12)OB(F)F)/C=C/c1csc2ccccc12 | 23% | 96.9% | 90.7% | 44.6% | 2.34% (active) | 70.1% | -2.14% (active) | -2% (active) | 66.7%
20 | Fc1ccc(-c2cn3c(nc4ccccc43)c(-c3ccccc3)n2)cc1 | 88.5% | 109% | 107% | 68.7% | 64.7% | 91.4% | 83% | 116% | 98.2%
21 | O=C1Nc2cc(-c3cccc([N+](=O)[O-])c3)ccc2/C1=C/c1ccc[nH]1 | 48.4% | 58.3% | 76.4% | 72.5% | 78.3% | 101% | 107% | 85.9% | 47.6%
22 | O=C(N/N=C/c1ccc(Oc2ccccc2)cc1)c1cnn2c1NC(c1ccccc1)C2 (configuration not stated) | 61.2% | 32.2% | 33.6% | 74.2% | 51.3% | 8.65% (active) | 41% | 51.6% | 1.16% (active)
23 | O=C(Nc1ccc(F)cc1)Nc1ccc(NC(=O)c2cc(Cl)nc3ccccc23)cc1 | 69.2% | 59.6% | 22.4% | 23.5% | 61.7% | 79.8% | 98.4% | 53.5% | 18.5%
24 | COc1cccc(-c2nc3occn3c2-c2ccnc(NCCNS(=O)(=O)c3cccc4ccccc34)n2)c1 | 103% | 104% | 103% | 122% | 102% | 105% | 97.8% | 96% | 101%
25 | CC1(C)NCCC[C@]2(C)[C@H]3CC[C@@H]4[C@H]5[C@H](C(=O)/C=C/c6ccco6)CC[C@]5(CO)CC[C@@]4(C)[C@]3(C)CC[C@@H]12 | 89.1% | 92.6% | 91.8% | 70.1% | 88.3% | 87.2% | 74.4% | -2.99% (active) | 56.2%
